Rows were chosen to be rich in hits. Some 1.9% of all compounds tested hit in one or more screens of this group.
A1 inh: caspase 3/7 activation in MEF A1-2A-BIM cells, primary screen, A1 inhibitor project, cell-based, luminescence, HTS; hit rate 0.066% among 330,000; Caspase-Glo 3/7 luminescence, 3 h; percent of clofoctol response, vehicle zero; AID 2462, 2010; caspase activation, % (no concentration beside the values);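 active = over half of replicate activation scores above 10%, or exactly half above 10 with the replicate mean above 10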
Neddylation inh: inhibitors of cullin neddylation, primary screen, biochemical, TR-FRET, uHTS, NAE and Ubc12; NEDD8-conjugating enzyme Ubc12 (Homo sapiens) + NEDD8-activating enzyme E1 regulatory …; inhibition, % at 25 µM; hit rate 0.58% among 360,000; AID 651699, 2012; in the data active = inhibition above about 36%
GSIS activator: GLuc luminescence reporter in INS-1E cells, primary screen for activators of glucose-dependent secretion of insulin. INS-1E GLuc reporter insulin secretion, 2-3 h. activation, % at 16.6 µM. hit rate 0.61% among 370,000;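 active = lowest replicate activation of at least 40%, so every replicate reaches that level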;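 also: 0% = median of neutral control wells and 100% = median of IBMX positive control wells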
Vif imaging: HIV Vif self-association inhibitors, primary screen, imaging, HEK293T, single point. HEK293T cells, Vif self-association by quenched fluorescence, 24 h. inhibition, % at 7.49 µM. hit rate 0.35% among 340,000. AID 602346, 2012; in the data active = inhibition above about 50%, passing the limit was not always enough
dFosB act: activators of delta FosB homodimer, primary screen, biochemical, fluorescence polarization, TAMRA-CDK5 oligo, single point; hit rate 0.99% among 340,000; Protein FosB (Mus musculus), P13346; purified delta FosB; percent of positive-control signal above neutral wells; activation, % at 25 µM;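 active = mean activation above about 17%, with every replicate also reaching it, limit read from the data, passing the limit was not always enough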
Target sequence (P13346 whole entry, looked up): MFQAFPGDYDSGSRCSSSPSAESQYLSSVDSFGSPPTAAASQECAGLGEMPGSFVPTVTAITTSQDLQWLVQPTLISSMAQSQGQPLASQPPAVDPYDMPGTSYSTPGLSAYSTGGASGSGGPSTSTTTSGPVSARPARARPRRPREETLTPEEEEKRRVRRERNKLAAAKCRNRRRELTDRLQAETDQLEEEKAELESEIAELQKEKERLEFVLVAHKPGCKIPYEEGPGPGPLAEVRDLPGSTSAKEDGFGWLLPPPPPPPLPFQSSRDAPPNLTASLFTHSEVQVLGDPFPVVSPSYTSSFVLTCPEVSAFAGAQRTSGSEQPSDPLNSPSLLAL
Neddyl inh conf: blockade of NEDD8 conjugation to cullin – biochemical, TR-FRET, single concentration, confirmation; shares compounds with Neddylation inh; calls only at 25 µM; TR-FRET cullin neddylation biochemical assay; hit rate 13% among 1,800; in the data active = inhibition above about 40%;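 also: neddylation substrate is the cullin 1 ring ligase complex with SKP2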
Numbers without * were called inactive; i = inactive; ? = inconclusive; . = no result shown; + = active, no number.

SMILES	A1 inh	Neddylation inh	GSIS activator	Vif imaging	dFosB act	Neddyl inh conf
C[C@H]1CCCCO[C@H](CN(C)S(=O)(=O)c2ccccc2)[C@@H](C)CN([C@@H](C)CO)C(=O)c2cc(NS(C)(=O)=O)ccc2O1	.	.	3	.	.	.
NC(=O)c1ccc(NCC2CCCO2)c([N+](=O)[O-])c1 (stereo not drawn)	-1	-56	21	-4	-4	.
Cc1nccn1-c1ccc(NC(=O)[C@@H](Cc2ccccc2)NC(=O)[C@H]2O[C@@H](n3ccc(=O)[nH]c3=O)[C@H](O)[C@@H]2O)cc1	.	.	9	.	.	.
CC(C)(C)c1ccc(-c2cc(-c3ccccc3O)[nH]n2)cc1	-2	-4	68*	-4	-7	.
CO[C@H]1CN(C)C(=O)c2cc(NC(=O)c3ccccc3)ccc2OC[C@@H](C)N(C)C[C@H]1C	.	.	5	.	.	.
O=C1CCNc2ccc(-c3ccccc3)cc21	0	21	5	-5	-12	.
O=C(C1CCOCC1)N1CC(=O)N2[C@H](CO)[C@H](c3ccc(-c4cccnc4)cc3)[C@@H]2C1	.	.	8	.	.	.
CC1C(O)=C(c2nc3ccccc3[nH]2)C(=N)N1c1ccccc1 (stereo not drawn)	1	46*	2	9	-2	i
CCCNc1cc(C)oc(=O)c1C(=O)CCC	-2	6	88*	3	-8	.
Nc1nc(N)nc(-c2cc([N+](=O)[O-])ccc2O)n1	-2	-17	0	-1	10	.
N#Cc1ncc(-c2ccc3c(c2)OCCOCCOCCOCCO3)nc1C#N	1	38*	-10	7	-5	i
CCC(C)NC(=O)c1c(N)n(/N=C/c2ccccn2)c2nc3ccccc3nc12 (stereo not drawn)	.	46*	.	6	5	i
N#Cc1ccc(-c2ccc(OCC(=O)Nc3cccnc3)cc2)cc1	-1	38*	49	-7	-18	i
CCn1cc(C(=O)O)c(=O)c2cc(F)c(N3CCN(C(=S)NC(=O)c4ccc(F)cc4)CC3)cc21	0	35	19	10	-6	.
CCc1ccc(OCC(O)CN2CCC(CN3C(=O)c4cccc5cccc(c45)C3=O)CC2)cc1 (stereo not drawn)	0	0	-22	-4	3	.
CCN(CC)CCOC(=O)c1ccc(N/C=C(/C#N)c2nc(-c3ccc(OC)cc3)cs2)cc1	0	62*	24	5	?	i
COc1ccc(CSc2nnc(NC(C)=O)s2)cc1[N+](=O)[O-]	.	-8	-7	-1	9	.
COc1ccccc1CNS(=O)(=O)c1c(C)nc2scc(C)n2c1=O	0	35	-8	-2	-5	.
OC(c1ccc(F)cc1)c1ncc(-c2cccc3ccccc23)[nH]1 (stereo not drawn)	.	40*	-16	0	.	i
O=C(Nc1ccccc1Br)c1ccc(OC(=S)N2CCOCC2)cc1	1	-11	8	1	0	.
CN(C(=O)COC(=O)c1ccc(-c2ccc(O)cc2)cc1)C1CCS(=O)(=O)C1 (stereo not drawn)	-2	38*	6	-9	12	i
C[C@@H]1CN([C@@H](C)CO)C(=O)Cc2cc(NC(=O)C3CC3)ccc2O[C@@H]1CN(C)Cc1ccc(Oc2ccccc2)cc1	.	.	-34	.	.	.
C[C@H](CO)N1C[C@H](C)[C@H](CN(C)S(=O)(=O)c2ccc(Cl)cc2)OCCCC[C@H](C)Oc2ccc(NS(C)(=O)=O)cc2C1=O	.	.	-6	.	.	.
CC(C)[C@H]1C(=O)N[C@@H](c2ccc3c(c2)OCO3)CC=CC[C@@H](C)Oc2ccccc2C(=O)N1C (mixture of isomers)	.	.	-17	.	.	.
CC1CCN(S(=O)(=O)c2cn(CC(=O)Nc3cccc(C#N)c3)cn2)CC1	0	-6	4	4	-1	.
SMILES	A1 inh	Neddylation inh	GSIS activator	Vif imaging	dFosB act	Neddyl inh conf
O=C1Nc2ccccc2N(C(=O)c2ccc(-c3ccccc3)cc2)C1c1nc2ccccc2[nH]1 (stereo not drawn)	.	-25	24	.	.	.
CC(C)NC(=O)Nc1ccc2c(c1)C(=O)N([C@@H](C)CO)C[C@H](C)[C@H](CN(C)C)OCCCC[C@@H](C)O2	.	.	7	.	.	.
Nc1ccc2oc3ccccc3c2c1	-1	42*	15	-2	-4	i
O=c1ccc2cc3c(-c4ccccc4)coc3cc2o1	-1	46*	57	5	-23	i
COc1ccc(-c2noc(CCC(=O)Nc3cccnc3)n2)cc1OC	0	2	66*	1	-13	.
CCOC(=O)c1ccc(S(=O)(=O)N2CCC(C(=O)OCC)CC2)cc1	1	-5	1	-4	5	.
CCc1cc(=O)oc2cc(OCc3nn[nH]n3)ccc12	-1	40*	.	-4	-4	i
CCC(C)Nc1nc(N)c([N+](=O)[O-])c(NCCO)n1 (stereo not drawn)	0	5	71*	4	-3	.
COc1ccc(CCNC(=O)[C@@H](NC(N)=O)C(C)C)cc1	-1	1	2	51*	-6	.
Cc1cc(C)cc(N(C(=O)c2snc(C(N)=O)c2N)C(C(=O)NCC2CCCO2)c2cccs2)c1 (stereo not drawn)	0	43*	5	13	-15	i
COCc1cc(C)nc(NC2CC(C)(C)NC(C)(C)C2)c1C#N	1	41*	4	3	-1	+
COC(=O)N/N=C/c1c(C)nn(-c2cccc(Cl)c2)c1Cl	0	4	.	3	-2	.
Cc1ccc(-c2nc(Nc3cccc(O)c3)c3ccccc3n2)cc1	1	35	10	8	22*	.
CC(=O)Nc1ccc(-c2csc(NC(=O)CCCc3cccs3)n2)cc1	-1	-5	-1	-7	-5	.
O=C(N[C@H]1C=C[C@H](CC(=O)N2CCCCC2)O[C@H]1CO)c1ccc2c(c1)OCO2	.	.	4	.	.	.
CCN1[C@@H]2c3ccc(-c4cccc(OC)c4)c(=O)n3C[C@@H]2[C@@H](CO)[C@@H]1C(=O)N(C)C	.	.	13	.	.	.
OCCN1CCN(c2nc3ccccc3nc2-c2ccccc2)CC1	0	39*	11	-8	-10	i
CSc1nnc(-c2sc3cc(C(F)(F)F)cnc3c2-c2ccccn2)n1C	0	42*	.	8	-4	i
CCOc1ccccc1-c1cc(C(=O)N/N=C/c2ccc3c(c2)OCO3)c2ccccc2n1	.	.	.	8	3	.
COc1ccc(C2c3[nH]c4ccccc4c3C[C@H]3C(=O)N(C4CCN(Cc5ccccc5)CC4)CC(=O)N23)cc1OC (stereo partly drawn)	0	-1	-42	-16	-12	.
CC(=O)Nc1nc(CC(C)C)cc(-c2ccco2)c1C#N	0	45*	48*	9	2	i
COCCN1C=C(C(=O)OC)C(c2ccc3c(c2)OCO3)C(C(=O)OC)=C1	1	50*	11	-1	-9	+
CC=Cc1ccc2n(c1=O)C[C@H]1[C@H](CO)[C@@H](C(=O)NCC)[C@@H]2N1C(C)=O (mixture of isomers)	.	.	5	.	.	.
COc1ccc(C#Cc2ccc([C@@H]3[C@@H](CO)N4CCCCN(C(=O)Nc5ccc(F)cc5)C[C@@H]34)cc2)cc1	.	.	4	.	.	.

High-throughput results deposited in PubChem by several laboratories.
